Laboratory results reported in ChEMBL document CHEMBL3988442, “University of Dundee, Small-Polar-MMV Screening Library” (2021).
The campaign covered roughly 48,000 compounds. About 13,000 (27%) showed an effect of 50% or more. This is one part of the list.

System: Wolbachia pipientis
Assay: Anti-Wolbachia Cell-Based Screen
Type: functional
Set-up: scale not given: in the data most compounds retested in dose-response had high values
Details: 5 µM

SMILES | Percent Effect [%]
O=C(c1cccnc1)N1CCCC1c1nc(O)cc(-c2ccccn2)n1 (centres undefined) | 120.2
CCOc1ccnc(N2CCCN(c3nc(C4CC4)ns3)CC2)n1 | -0.1352
Cc1noc(NCc2ccc(F)cc2)n1 | 5.861
c1cnn(CC2CN(CC3CCCC3)CCO2)c1 (centres undefined) | 7.004
COCCCNC1CCCN(c2ccc(C)nn2)C1 (centres undefined) | 22.77
COc1cccc(N2CC3(CCN(c4ccncn4)C3)CC2=O)c1 (centres undefined) | -12.13
COCCCNC(=O)CN(C)C(=O)c1cc(C)sc1C | -3.68
Cn1nnc2c1CCN(S(C)(=O)=O)C2COCC1CC1 (centres undefined) | -21.64
CCC(O)CNC(=O)C1(N(C)Cc2ccccc2)Cc2ccccc2C1 (centres undefined) | -9.431
O=C(c1cc(COc2ccc3c(c2)OCO3)[nH]n1)N1CCCC(O)C1 (centres undefined) | -9.09
COCC(=O)N[C@H](C)c1c(-c2ccc(Cl)cc2)noc1C(=O)O | -3.12
Cc1cnc(CNC(=O)[C@@]23CCO[C@@H]2CCNC3)cn1.O=C(O)C(F)(F)F | 84.34
c1ccc(CCN2CCOC(CNc3cccnn3)C2)nc1 (centres undefined) | 95.59
CN1CCN(Cc2cn3c(n2)CN(C(=O)N2CCOCC2)CC3)CC1.O=C(O)C(F)(F)F.O=C(O)C(F)(F)F | -14.48
CC(C)c1noc(-c2ccc(N(C)C3CCOCC3)nc2)n1 | 4.725
c1cnnc(NCC2CN(CCn3cccn3)CCO2)c1 (centres undefined) | -18.13
CCC(CNc1ncnc2oc(C)nc12)Cc1ccccc1 (centres undefined) | -28.36
CCOCC1CN(S(=O)(=O)c2ccccc2)Cc2nccn2C1 (centres undefined) | 89.2
CS(=O)(=O)NCc1ccc(C(=O)NCc2ccc3c(c2)CCC3)o1 | 9.511
CC(C)C1CN(c2ncccc2Cl)CCC(=O)N1Cc1ccc(F)cc1 (centres undefined) | 6.297
Cc1nccc(N2C[C@H](NC(=O)CNS(C)(=O)=O)[C@@H](C3CC3)C2)n1 | -1.379
CC1CCC(N2CCC(NS(=O)(=O)CCOC(C)C)CC2)CC1 (centres undefined) | -12.56

SMILES | Percent Effect [%]
COC(=O)c1cccc2nc([C@H]3CCN(Cc4ccccc4)C3)oc12 | -1.952
Cc1noc(C)c1S(=O)(=O)N1CCC(Oc2ccccn2)CC1 | 2.267
O=C(c1ccco1)N1CCc2ncnc(NCc3ccccn3)c2CC1 | -3.443
Cc1nc(CCCNC(=O)C2CC(=O)N(C(C)(C)C)C2)sc1C (centres undefined) | -4.767
Cn1ccc(N2CCCC(NC(=O)c3ccsc3)C2=O)n1 (centres undefined) | -23.95
CN(C)c1cnn(CC(=O)N2CCN(c3ccccc3)CC2)c(=O)c1 | 3.087
c1c[nH]c2nc(C3CCNC3)nc-2c1 (centres undefined) | 89.57
Cc1noc(C2CCN(C(=O)c3cc(Br)ccc3F)CC2)n1 | 2.952
Cc1cc(C(=O)N2CCC(Nc3cccnc3)CC2)c(C)s1 | 98.75
CCN1CC(CN(C)Cc2nc(-c3ccoc3)oc2C)CC1=O (centres undefined) | 101.6
CCOC(C)C(=O)NCCNS(C)(=O)=O (centres undefined) | 99.51
Cc1noc([C@@H]2C[C@H](NC(=O)NC(C)C)CN2C)n1 | -7.021
CC(=O)c1ccc(S(=O)(=O)N2CCOC(Cn3ccnc3)C2)cc1 (centres undefined) | 80.08
CCc1cnc(N2CCc3ncnc(N4CCN(C)CC4)c3CC2)nc1.O=C(O)C(F)(F)F | -0.8279
O=C(Cc1ccc2c(c1)CCO2)N1CCN(c2cnccn2)CC1 | -10.75
COc1cc(C(=O)N2CCCC(n3cncn3)C2)ccc1C (centres undefined) | 123.7
Cc1oncc1C(=O)N1CC[C@H]2[C@@H]1CCC(=O)N2CC1CC1 | 108
COCC(=O)N1CCN(C(=O)CCc2ccsc2)CC1 | -13.91
O=C(c1cnccn1)N1CCC(Cc2cnc3[nH]ccc3c2)CC1 | 109.1
Cc1ccc(CNC(=O)CCC(=O)NCCC(C)C)o1 | -4.384
O=C(Nc1ccc(OC(F)F)cc1)N1CCC(c2nnc[nH]2)CC1 | -4.065
COc1ccc(CCc2nnc(NC(=O)C3CC34CCC4)s2)cc1OC (centres undefined) | 134.8

SMILES | Percent Effect [%]
O=C(Cc1ccsc1)N1Cc2nc(CN3CCCCC3)oc2C1.O=C(O)C(F)(F)F | 93.12
O=C1CCc2cc(S(=O)(=O)NC(=O)c3ccc4c(c3)CCO4)ccc2N1 | -17.2
CNC(=O)[C@@H]1[C@@H](c2ccccc2)CN2CCN(Cc3cccs3)C[C@H]12 | 88.53
CCc1c(O)nc(SCC(=O)Nc2ccccc2)n(C(C)CC)c1=O (centres undefined) | -0.04082
O=C(c1ccc(=O)[nH]c1)N1CCc2c(nc(-c3cccnc3)[nH]c2=O)C1 | 3.404
CCc1noc(C)c1C(=O)Nc1cnn(CC(=O)NC2CCCC2)c1 | 1.161
Cl.c1cc(CNCc2ccnc(N3CCOCC3)c2)c2c(c1)OCO2 | 16.56
Cc1cccc(C)c1OCCNC(=O)CNC(=O)C1CCCC1 | -3.994
COC1COC2(CCN(C(=O)c3ncccn3)CC2)C1 (centres undefined) | -17.92
O=C(CSCC1CC1)N1CCCC(c2nccn2Cc2ccncc2)C1 (centres undefined) | 26.77
O=S(=O)(c1ccc(F)c(F)c1)n1cc(Cl)cn1 | 96.85
CSCc1noc(CN2CCC3(CC2)CC(=O)N(CC(C)C)C3)n1 | 6.142
COc1ccc(C[C@@H]2CC[C@H](CN(C)C3CCN(C)CC3)O2)cc1 | 15.35
Cc1nc(C)c(C(=O)NCCNC(=O)Cc2cccc(F)c2)s1 | -2.44
Cc1cccc(CN2CCCC3(CCN(CC4CCCO4)CC3)C2)n1.O=C(O)C(F)(F)F.O=C(O)C(F)(F)F (centres undefined) | 92.13
Cc1cc(Cc2ccccc2F)cc(C2CCCNC2)n1 (centres undefined) | 100.5
c1ncc(-c2cn(CCSc3cnn[nH]3)nn2)cn1 | -12.65
Cn1cc(CCNC(=O)CCc2ccc3c(c2)OCO3)cn1 | -1.168
CC(NC(=O)NCCCn1ccnc1)c1ccc2c(c1)CCC(=O)N2 (centres undefined) | -10.33
O=C(NCc1cnc2n1CCN(c1ncc(F)cn1)CC2)C1CCC1 | 15.93
Clc1cc(NCc2ccncc2)nc2[nH]ccc12 | 93.22
CS(=O)(=O)N1CCC(Nc2ccnc3ccc(Cl)cc23)CC1 | -4.778

SMILES | Percent Effect [%]
CCCc1nc(C)cc(N2CCNC(C(=O)Nc3ccc(C)nc3)C2)n1 (centres undefined) | -5.575
CN(C)CCOCC1CN(C(=O)c2ccsc2)Cc2ccnn2C1.O=C(O)C(F)(F)F.O=C(O)C(F)(F)F (centres undefined) | -7.951
COc1cccc(CN2CCC(c3nccn3C(C)C)CC2)c1 | 7.494
NC(=O)C1=NC2=NS(=O)(=O)c3ccccc3N2N1Cc1ccc(Cl)cc1 | 1.46
N#CCSCCCN1CCCN(C(=O)c2ccccc2)CC1 | 13.73
Cn1cc(N2CCC(NC(=O)c3c(F)cccc3Cl)C2=O)cn1 (centres undefined) | -23.29
O=C(Nc1ccc(F)cc1F)N(CCC(F)(F)F)C[C@H](O)CO | -18.87
Fc1ccc(C(CNc2ccncn2)N2CCCCC2)cc1 (centres undefined) | 113.6
CSCCc1n[nH]c2c1CN(S(=O)(=O)c1c(C)nn(C)c1C)CC2 | -3.086
CCC(CO)N(Cc1ccco1)C(=O)c1ccc(F)cc1Cl (centres undefined) | -20.92
Cc1ncsc1CNc1ccn(Cc2ccccc2)n1 | -3.966
CC(=O)Nc1nc2c(s1)C1(CCCC1)Nc1ccccc1S2 | 63.28
CN(C)C(C(=O)N1CC(c2ccccn2)C1)c1ccc2c(c1)OCO2 (centres undefined) | -10.36
CN(Cc1ccco1)C(=O)CN1C(=O)c2cc(Cl)c(Cl)cc2C1=O | 81.66
CC(C)c1cc(NC(=O)c2cccnc2)[nH]n1 | 108.7
OC1(CNCCSc2ccccn2)CNCCOC1 (centres undefined) | -26.11
CC(C)N(C)CC(=O)NCC(Cc1ccc(F)cc1)C(N)=O (centres undefined) | 103.5
CCc1c(O)n(C(C)CC)c(SCC(=O)c2ccccc2)nc1=O (centres undefined) | 125.3
CCOCCCNC(=O)CN(c1ccc(F)c(F)c1)S(C)(=O)=O | 103.3
O=C(CN1CCS(=O)(=O)CC1)NC1CCCCc2ccccc21 (centres undefined) | -11.03
CC(c1nccs1)n1cc(-c2cc(CN3CCCCC3)cs2)nn1 (centres undefined) | 17.2
Cn1cc(C(=O)NC[C@H]2OC[C@@H]3CCN(C4CCOCC4)C[C@@H]32)cn1.O=C(O)C(F)(F)F | -10.96

SMILES | Percent Effect [%]
CC(CNS(C)(=O)=O)Oc1cccc(Cl)c1 (centres undefined) | -10.77
Clc1ccc2[nH]c3c(c2c1)CCCC3c1nn[nH]n1 (centres undefined) | 91.29
Fc1ccc(N2CCC3(CC2)CC(OCc2cccnc2)CO3)cc1.O=C(O)C(F)(F)F (centres undefined) | -13.34
CCC(=O)NCC(Cc1cccc(F)c1)n1cccc1 (centres undefined) | -1.872
Cc1nn(C)c(N(C)C)c1CNCc1ccc(N(C)C)nc1 | 0.9542
Cc1noc(C)c1CN1CC[C@H](OCC2CC2)[C@@H](Cc2ccccc2)C1 | -6.774
N#Cc1cccnc1NCCNC(=O)N1CCCC(N2CCCC2)C1 (centres undefined) | 15.17
CC(C)NCc1nc(-c2ccc3c(c2)OCO3)c[nH]1.Cl.Cl | 8.786
Cc1ccc(C(C(=O)N(C)CCc2cn[nH]c2)N(C)C)cc1 (centres undefined) | 3.285
COc1cncc(N2CCN(Cc3ccncc3Cl)CC2)n1 | -15.95
CCCNC(=O)CCNC(=O)Cc1nc(-c2ccco2)oc1C | -2.58
CCc1ccc(C(=O)N2CCCC(c3nn[nH]n3)C2)cc1 (centres undefined) | 6.219
CCc1cnc2c(c1Nc1ccc(C)c(F)c1)c(=O)n(C)c(=O)n2C | 84.08
O=C(C1CC1)N1CC[C@H](c2nc3ccccc3o2)C1 | 7.952
CC(NC(=O)NCc1cccnc1N1CCCCC1)c1nccs1 (centres undefined) | -5.623
CCc1nc(Cn2ccnc2-c2nccn2C)no1 | 0.7793
N#Cc1cc(F)c(NCc2ccc(F)cc2)c(F)c1 | 53.8
CC(C1CC1)N(C(=O)NCCCn1nc2ccccn2c1=O)C1CC1 (centres undefined) | -19.29
COC(=O)c1sccc1S(=O)(=O)NCCC(O)c1ccoc1 (centres undefined) | 6.712
NC(=O)c1cc(C2CCCN(C(=O)CCc3cscn3)C2)n[nH]1 (centres undefined) | 0.5679
CC(=O)N1CC2(CCN(S(=O)(=O)N(C)C)CC2)C2(CCNC2=O)C1 (centres undefined) | -32.61
